Measured values from PubChem BioAssay (NCI).
About 83,000 compounds went through this panel and 20% of them were active in at least one assay; those are over-represented in the sample as a whole.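 In brief: 96-well plates, 48 h treatment, single concentration, percent growth endpoint.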 The source made the active and inactive calls. Rule for the calls: active = growth percent below 10; inactive = the rest.

What was measured:
Assay in all cases: NCI-60 one-dose screen, 48 h (100 = growth as untreated, 0 = no growth, -100 = all killed)
Details in all cases: 10 µM unless noted
SR leukemia = system: SR leukemia
RPMI-8226 leukemia = system: RPMI-8226 leukemia
OVCAR-8 ovarian = system: OVCAR-8 ovarian
OVCAR-5 ovarian = system: OVCAR-5 ovarian
OVCAR-4 ovarian = system: OVCAR-4 ovarian
SK-OV-3 ovarian = system: SK-OV-3 ovarian
IGROV1 ovarian = system: IGROV1 ovarian
OVCAR-3 ovarian = system: OVCAR-3 ovarian
HS 578T breast = system: HS 578T breast
NCI/ADR-RES ovarian = system: NCI/ADR-RES ovarian

Measured: growth

Cc1ccc(-c2ccc(Nc3ccccc3)nn2)cc1S(N)(=O)=O
inactive: SR leukemia 23.6% | RPMI-8226 leukemia 86.1% | OVCAR-8 ovarian 94.1% | OVCAR-5 ovarian 101% | OVCAR-4 ovarian 94.7% | SK-OV-3 ovarian 100% | IGROV1 ovarian 97.3% | OVCAR-3 ovarian 94.6%

COc1cc2nc(Cl)nc(Nc3cccc(C(=O)/C=C/c4ccc(Br)cc4)c3)c2cc1OC
active: RPMI-8226 leukemia -2.21%
inactive: SR leukemia 14.7% | OVCAR-8 ovarian 84.7% | OVCAR-5 ovarian 102% | OVCAR-4 ovarian 93% | SK-OV-3 ovarian 96.7% | IGROV1 ovarian 86.8% | OVCAR-3 ovarian 88.6% | HS 578T breast 98.4%

COc1cc2nc(Cl)nc(Nc3cccc(C(=O)/C=C/c4ccccc4)c3)c2cc1OC
active: SR leukemia 8.85% | RPMI-8226 leukemia -2.13%
inactive: OVCAR-8 ovarian 49.6% | OVCAR-5 ovarian 68.9% | OVCAR-4 ovarian 70.6% | SK-OV-3 ovarian 81.1% | IGROV1 ovarian 37.3% | OVCAR-3 ovarian 38.2% | HS 578T breast 98.5%

COc1ccc2c(c1)c1nc3cc(C)c(C)cc3nc1n2CCN(C)C
inactive: OVCAR-4 ovarian 19.8% | SK-OV-3 ovarian 27.5% | OVCAR-3 ovarian 27.1% | HS 578T breast 44.6%
active: SR leukemia -8.86% | RPMI-8226 leukemia -16.3% | OVCAR-8 ovarian 6.83% | OVCAR-5 ovarian -2.58% | IGROV1 ovarian -7.58%

Cc1cc(N2CCN(C)CC2)nc(N(CCNc2ccnc3cc(Cl)ccc23)Cc2ccco2)n1
inactive: OVCAR-8 ovarian 65.8% | OVCAR-5 ovarian 73.3% | OVCAR-4 ovarian 55.7% | SK-OV-3 ovarian 91.5% | IGROV1 ovarian 18.5% | HS 578T breast 68.7% | NCI/ADR-RES ovarian 38.7%
active: SR leukemia -22.1% | RPMI-8226 leukemia -3.89% | OVCAR-3 ovarian 3.21%

O=C1CCN2C(=O)Nc3ccccc3C2C1 (stereo not given)
inactive: SR leukemia 96.8% | RPMI-8226 leukemia 111% | OVCAR-8 ovarian 105% | OVCAR-5 ovarian 90% | OVCAR-4 ovarian 97.6% | SK-OV-3 ovarian 101% | IGROV1 ovarian 102% | OVCAR-3 ovarian 111% | HS 578T breast 103%

O=C(NO)c1ccc(Cn2c(=O)n(-c3ccccc3)c(=O)c3ccccc32)cc1
inactive: RPMI-8226 leukemia 14.8% | OVCAR-5 ovarian 62.2% | OVCAR-4 ovarian 18.7% | SK-OV-3 ovarian 26.3% | IGROV1 ovarian 33.5% | OVCAR-3 ovarian 24.2% | HS 578T breast 57.8%
active: SR leukemia 7.9% | OVCAR-8 ovarian -6.49%

C=C(C)[C@@H]1CC[C@]2(C(=O)O)CC[C@]3(C)[C@H](CC[C@@H]4[C@@]5(C)C/C(=C/c6cccc(I)c6)C(=O)C(C)(C)[C@@H]5CC[C@]43C)[C@@H]12
inactive: SR leukemia 24% | OVCAR-8 ovarian 20.5% | OVCAR-5 ovarian 81.3% | SK-OV-3 ovarian 24.2% | IGROV1 ovarian 47.6% | HS 578T breast 43.9% | NCI/ADR-RES ovarian 31.5%
active: RPMI-8226 leukemia 9.91% | OVCAR-4 ovarian 3.26% | OVCAR-3 ovarian 5.15%

C=C1C(=O)O[C@H]2[C@H]1CC/C(COC(=O)N[C@H](Cc1c[nH]c3ccccc13)C(=O)OC)=C\CC[C@@]1(C)O[C@@H]21
active: SR leukemia 3.67% | RPMI-8226 leukemia 2.85% | OVCAR-3 ovarian -21.9%
inactive: OVCAR-8 ovarian 50.5% | OVCAR-5 ovarian 98.6% | OVCAR-4 ovarian 61.4% | SK-OV-3 ovarian 96.2% | IGROV1 ovarian 16.5% | HS 578T breast 81.1% | NCI/ADR-RES ovarian 87.2%

NS(=O)(=O)c1ccc(CCNC(=O)/C=C/c2ccc(Cl)cc2)cc1
inactive: SR leukemia 75.6% | RPMI-8226 leukemia 98.3% | OVCAR-8 ovarian 95.1% | OVCAR-5 ovarian 98.5% | OVCAR-4 ovarian 87.1% | SK-OV-3 ovarian 105% | IGROV1 ovarian 91.7% | OVCAR-3 ovarian 105% | HS 578T breast 98.2%

COc1cc(-c2nc(-c3ccccc3)c(-c3ccccc3)[nH]2)cc(OC)c1O
inactive: OVCAR-5 ovarian 75.3% | IGROV1 ovarian 22.3%
active: SR leukemia 4.48% | RPMI-8226 leukemia 0.561% | OVCAR-8 ovarian -0.964% | OVCAR-4 ovarian -36.5% | SK-OV-3 ovarian -0.937% | OVCAR-3 ovarian -80.9% | HS 578T breast 9.67%

Cc1ccc(-c2nc3ccc(Cl)cc3c(=O)n2N2C(=O)CSC2c2ccccc2Cl)cc1 (stereo not given)
inactive: SR leukemia 80.8% | RPMI-8226 leukemia 80.1% | OVCAR-8 ovarian 27.3% | OVCAR-5 ovarian 82.7% | OVCAR-4 ovarian 14.4% | SK-OV-3 ovarian 36.2% | IGROV1 ovarian 57.5% | OVCAR-3 ovarian 58.6% | HS 578T breast 56.6% | NCI/ADR-RES ovarian 70.6%

CC(C)c1cc(C(=O)O)c(O)c(C(C)C)c1.CC(C)c1cc(C(=O)O)c(O)c(C(C)C)c1.[Mn]
inactive: SR leukemia 93.5% | RPMI-8226 leukemia 98% | OVCAR-8 ovarian 101% | OVCAR-5 ovarian 116% | OVCAR-4 ovarian 96.3% | SK-OV-3 ovarian 110% | IGROV1 ovarian 114% | OVCAR-3 ovarian 96.9% | HS 578T breast 107%

Brc1ccc(Cn2nnnc2-c2ccn(-c3ccccc3)n2)cc1
inactive: SR leukemia 56.4% | RPMI-8226 leukemia 59.2% | OVCAR-8 ovarian 110% | OVCAR-5 ovarian 32% | OVCAR-4 ovarian 72.7% | SK-OV-3 ovarian 82.1% | IGROV1 ovarian 77.8% | OVCAR-3 ovarian 86.8% | HS 578T breast 77.7% | NCI/ADR-RES ovarian 27.5%

Cc1cc2nc3c4cc(Cl)ccc4n(CCN(C)C)c3nc2cc1C
inactive: OVCAR-8 ovarian 19.1% | OVCAR-5 ovarian 21.8% | OVCAR-4 ovarian 27.1% | SK-OV-3 ovarian 31.1% | OVCAR-3 ovarian 32.9% | HS 578T breast 45.5%
active: SR leukemia 5.12% | RPMI-8226 leukemia -11.5% | IGROV1 ovarian 4.29%

COC(=O)[C@]12CC[C@@H](C)[C@H](C)[C@@H]1C1=CC(=O)[C@@H]3[C@@]4(C)C[C@@H](O)[C@H](O)[C@@]5(C)COC(=C45)C[C@@]3(C)[C@]1(C)CC2
active: SR leukemia 7.5%
inactive: RPMI-8226 leukemia 51.2% | OVCAR-8 ovarian 61.4% | OVCAR-5 ovarian 95.9% | OVCAR-4 ovarian 63% | SK-OV-3 ovarian 83.9% | IGROV1 ovarian 47.6% | OVCAR-3 ovarian 48.3% | HS 578T breast 49.7%

COc1cnc2c(c1)C(=O)c1c-2n(CCCNCCN2CCOCC2)c(=O)c2cc([N+](=O)[O-])ccc12
inactive: OVCAR-5 ovarian 15.3% | IGROV1 ovarian 15.6% | HS 578T breast 26.7%
active: SR leukemia -0.128% | RPMI-8226 leukemia -14.5% | OVCAR-8 ovarian 2.29% | OVCAR-4 ovarian -13.5% | SK-OV-3 ovarian -12.9% | OVCAR-3 ovarian -25.9%

O=C1/C(=C\C(Cl)=C/c2ccc([N+](=O)[O-])cc2)SC(=S)N1CCc1ccc(O)cc1
inactive: SR leukemia 13.2% | OVCAR-8 ovarian 13.3% | OVCAR-4 ovarian 26.7% | SK-OV-3 ovarian 31.8% | HS 578T breast 31.2%
active: RPMI-8226 leukemia -3.41% | OVCAR-5 ovarian -33.9% | IGROV1 ovarian -67.9% | OVCAR-3 ovarian -53.6%

C/C(Cc1ccc(Cl)cc1)=C(/c1ccc(Cl)cc1)c1ccc(OCCN2CCCC2)cc1
active: SR leukemia 9.32%
inactive: RPMI-8226 leukemia 48.3% | OVCAR-8 ovarian 83.8% | OVCAR-5 ovarian 86% | OVCAR-4 ovarian 78.4% | SK-OV-3 ovarian 99% | IGROV1 ovarian 71.8% | OVCAR-3 ovarian 70.5% | HS 578T breast 79.1%

O=C1c2cccc3cccc(c23)C(=O)N1CC#Cc1ccc2c3c(cccc13)C(=O)N(CCO)C2=O
inactive: SR leukemia 71.4% | RPMI-8226 leukemia 74.5% | OVCAR-8 ovarian 86.5% | OVCAR-5 ovarian 105% | OVCAR-4 ovarian 92.7% | SK-OV-3 ovarian 92.4% | IGROV1 ovarian 48.5% | OVCAR-3 ovarian 87% | HS 578T breast 83.3% | NCI/ADR-RES ovarian 91.7%

C=C1CC[C@@H](C(=O)OC)Cc2nc(C)ccc21
inactive: SR leukemia 95.7% | RPMI-8226 leukemia 100% | OVCAR-8 ovarian 102% | OVCAR-5 ovarian 98.4% | OVCAR-4 ovarian 103% | SK-OV-3 ovarian 109% | IGROV1 ovarian 107% | OVCAR-3 ovarian 119% | HS 578T breast 107%

C[Si](C)(C)Cc1ccccc1
inactive: SR leukemia 143% | RPMI-8226 leukemia 71.6% | OVCAR-8 ovarian 107% | OVCAR-5 ovarian 94.1% | OVCAR-4 ovarian 113% | SK-OV-3 ovarian 112% | IGROV1 ovarian 125% | OVCAR-3 ovarian 127% | HS 578T breast 120%

C=C1C(=O)O[C@H]2[C@H]1CC/C(COC(=O)NCc1c[nH]c3ccccc13)=C\CC[C@@]1(C)O[C@@H]21
inactive: OVCAR-8 ovarian 39.4% | OVCAR-5 ovarian 86.1% | OVCAR-4 ovarian 58.1% | SK-OV-3 ovarian 86.5% | IGROV1 ovarian 21.2% | HS 578T breast 87.1% | NCI/ADR-RES ovarian 78.8%
active: SR leukemia 4.39% | RPMI-8226 leukemia 4.57% | OVCAR-3 ovarian 2.08%

N#CC1c2ccccc2-c2ccccc2N1C(=O)c1ccccc1 (stereo not given)
inactive: SR leukemia 65.2% | RPMI-8226 leukemia 26.4% | OVCAR-8 ovarian 22.3% | OVCAR-5 ovarian 41.8% | OVCAR-4 ovarian 38.1% | SK-OV-3 ovarian 54.3% | IGROV1 ovarian 24.2%
active: OVCAR-3 ovarian -8.36% | HS 578T breast 7.52%

C/C(=N\Nc1ccc2ccccc2n1)c1ccccn1
inactive: OVCAR-5 ovarian 24% | OVCAR-4 ovarian 21.2% | SK-OV-3 ovarian 24.7% | HS 578T breast 49%
active: SR leukemia 6.18% | RPMI-8226 leukemia 1.84% | OVCAR-8 ovarian 6.43% | IGROV1 ovarian -2.71% | OVCAR-3 ovarian 8.54%

COc1cc(/C=C/c2cc(/C=C/c3ccc(O)c(OC)c3)n(-c3ccc(Cl)cc3)c(=O)n2)ccc1O
active: IGROV1 ovarian 8.57%
inactive: SR leukemia 36.4% | RPMI-8226 leukemia 64.5% | OVCAR-8 ovarian 107% | OVCAR-5 ovarian 103% | OVCAR-4 ovarian 78.3% | SK-OV-3 ovarian 89.7% | OVCAR-3 ovarian 83.8% | HS 578T breast 87.4%

CCCCC[C@H]1C/C=C2/C(=O)C=C[C@@H]2C/C=C\CCCC(=O)O[C@@H](CCCCC)C/C=C2/C(=O)C=C[C@@H]2C/C=C\CCCC(=O)O1
active: SR leukemia -21.5% | RPMI-8226 leukemia -30.4% | OVCAR-8 ovarian -20.7% | OVCAR-5 ovarian -68.2% | OVCAR-4 ovarian -74.3% | SK-OV-3 ovarian -52.7% | IGROV1 ovarian -68.3% | OVCAR-3 ovarian -93.5% | HS 578T breast 4.33% | NCI/ADR-RES ovarian -2.14%

C#CCN=C[C@]12CC[C@@H](C(=C)C)[C@@H]1[C@H]1CC[C@@H]3[C@@]4(C)CCC(=O)C(C)(C)[C@@H]4CC[C@@]3(C)[C@]1(C)CC2
active: IGROV1 ovarian -10.9%
inactive: SR leukemia 36.5% | RPMI-8226 leukemia 33% | OVCAR-8 ovarian 57.2% | OVCAR-5 ovarian 115% | OVCAR-4 ovarian 53.5% | SK-OV-3 ovarian 91.8% | OVCAR-3 ovarian 62.3% | HS 578T breast 87.8% | NCI/ADR-RES ovarian 64.2%
